The list is not random: actives were taken first. Their share in the collection is about 4.2%.
hgDAF12 agonist – agonists of H. glycines DAF-12 nuclear receptor; HEK293 GAL4-hgDAF12 UAS-luciferase reporter, agonist luminescence; normalized to butyrate control; activation, % at 6.8 µM; 370,000 tested, 1.8% active;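 active = activation above a cutoff set at the mean of all screened compounds plus 3 SD, cut at about 10% in these data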
ssDAF12 agonist – S. stercoralis DAF-12 activation, primary screen; 370,000 tested, 1% active; activation, % at 6.8 µM; HEK293 ssDAF-12/GRIP1 lit1-tk-luc reporter, luminescence; % of 3 µM dafachronic acid response;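 active = activation above the mean over all tested compounds plus 3 SD, cut at about 0.9% in these data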
DAX1 inh – DAX1 (NR0B1) inhibition, primary screen; HEK293T StAR-luciferase reporter, SF-1/DAX-1 repression relief; inhibition, % at 6.8 µM; 370,000 tested, 1.1% active;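 active = inhibition above the mean over all tested compounds plus 3 SD, cut at about 3.6% in these data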;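 also: higher inhibition means more luminescence from relief of DAX-1 repression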
SMARCA2 activ – activators of SMARCA2 function; 370,000 tested, 1% active; activation, % at 9.1 µM; MG213 cells, MMTV-luciferase reporter, dexamethasone, overnight; in the data active = activation above about 7.8%
hcDAF12 agonist – H. contortus DAF-12 activation, primary screen | HEK293 hcDAF-12 lit1-tk-luc reporter, luminescence; 0% DMSO, 100% Δ7-dafachronic acid | activation, % at 6.8 µM | 370,000 tested, 1.4% active;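 active = activation above the mean of all tested compounds plus 3 SD, cut at about 5.5% in these data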
DAX1 conf – NR0B1 (human) inhibition, confirmation. shares compounds with DAX1 inh. AID 652134. HEK293T StAR-promoter luciferase reporter, SF-1/DAX-1 repression. inhibition, % at 6.8 µM. 2,400 tested, 87% active;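 active = inhibition above the average of every tested compound plus 3 SD, cut at about 3.8% in these data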;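 also: active compounds raise luminescence by relieving repression of the StAR reporter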
SF1 mutant ctr – counter-screen for DAX1 inhibitors: nonselective inhibitors with SF-1 AF2 mutant; HEK293 StAR-luciferase, luminescence; 2,400 tested, 78% active; AID 652136; inhibition, % at 6.8 µM; shares compounds with DAX1 inh;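 active = inhibition above the mean of all tested compounds plus 3 SD, cut at about 3% in these data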
SMARCA2 conf – confirmation of SMARCA2 (BRM) function activators. AID 652260. activation, % at 9.1 µM. 3,500 tested, 30% active. MG213 cells, MMTV-luciferase with dexamethasone, luminescence, overnight; MG213 cells expressing E1A, Rb sequestered; DMSO wells 0%, reference activator 100%. shares compounds with SMARCA2 activ;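 active = activation above its plate's cutoff, the mean activation of tested wells plus 3 SD, cut at about 7.9% in these data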
VP16 Luc act – GAL4-VP16 reporter activation counter-screen | shares compounds with SMARCA2 activ | HEK293 GAL4-VP16 pG5luc reporter, luciferase luminescence; scaled: DMSO wells 0%, SAHA wells 100% | activation, % at 9.1 µM | 3,500 tested, 41% active | AID 686939;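 active = activation above the solvent-only control well mean plus 3 SD, averaged across control plates, cut at about 5.2% in these data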
LXR ag – counter-screen for hcDAF-12 agonists: agonists of human LXR-beta. shares compounds with hcDAF12 agonist. HEK293 Gal4-LXR tk-luc reporter, luminescence, 24 h; normalized: DMSO 0%, positive control 100%. activation, % at 6.8 µM. 3,400 tested, under 10 active;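 active = mean percent activation of the reporter above a cutoff set as the average over tested compounds plus their standard deviation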
Target sequence (P55055 whole entry, looked up, the tested form may be a part): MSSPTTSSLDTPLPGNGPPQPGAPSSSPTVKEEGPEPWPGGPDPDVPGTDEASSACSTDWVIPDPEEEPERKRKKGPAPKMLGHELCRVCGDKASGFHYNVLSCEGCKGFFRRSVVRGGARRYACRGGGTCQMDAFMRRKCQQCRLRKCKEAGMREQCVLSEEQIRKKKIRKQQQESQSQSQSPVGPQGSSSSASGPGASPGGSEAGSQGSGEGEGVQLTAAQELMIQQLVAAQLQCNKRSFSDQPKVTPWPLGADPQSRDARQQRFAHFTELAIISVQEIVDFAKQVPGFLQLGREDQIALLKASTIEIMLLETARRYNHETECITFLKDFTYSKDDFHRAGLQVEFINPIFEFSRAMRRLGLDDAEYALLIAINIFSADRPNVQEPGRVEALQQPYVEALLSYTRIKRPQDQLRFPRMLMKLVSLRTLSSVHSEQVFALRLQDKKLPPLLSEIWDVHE
hcDAF12 conf – confirmation of H. contortus DAF-12 agonists; shares compounds with hcDAF12 agonist; HEK293 hcDAF-12 lit1-tk-luc reporter, luminescence; % of Δ7-dafachronic acid response; activation, % at 6.8 µM; 3,400 tested, 61% active; AID 743032;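 active = mean activation across triplicate tests above the threshold derived from the earlier primary screen, cut at about 5.5% in these data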
hgDAF12 conf – hgDAF-12 agonism, confirmation assay; shares compounds with hgDAF12 agonist; HEK293 GAL4-hgDAF12 luciferase reporter, agonist mode; percent of butyrate response; activation, % at 6.8 µM; 3,300 tested, 80% active; AID 743050;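 active = mean activation over triplicate wells above the hit cutoff derived from the earlier primary screen, cut at about 11% in these data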
LXRb DAF12 ctr – activates human LXR-beta, counter-screen for DAF-12 agonists; 3,300 tested, under 10 active; activation, % at 6.8 µM; HEK293 Gal4-LXR luciferase reporter, 24 h; shares compounds with hgDAF12 agonist; AID 743051;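 active = mean activation of the triplicate above a set limit carried over from the primary screen, none filed active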
Of the large screens only hits and unclear results are named; the others gave an inactive call (follow-up assays come after a bar, where shown).

COC(=O)[C@]12C[C@H](CC(=O)NCc3cccc4ccccc34)C(=O)N(CCc3ccc(OC)c(OC)c3)C1=C[C@H](COCc1ccccc1)O[C@@H]2C	none
CC(C)C[C@H](NC(=O)OCC1c2ccccc2-c2ccccc21)C(=O)O	hgDAF12 agonist 15.9, DAX1 inh 5.8 | DAX1 conf 6.6 | SF1 mutant ctr 5.8 | hgDAF12 conf 11.8 | LXRb DAF12 ctr inactive
O=C(CC(=O)c1ccccn1)c1ccccc1	hgDAF12 agonist 14.4, DAX1 inh 6.0 | DAX1 conf 8.6 | SF1 mutant ctr 5.2 | hgDAF12 conf 15.7 | LXRb DAF12 ctr inactive
COc1cccc2cc(-c3csc(NC(=O)CCC(=O)NCCCN4CCC(C)CC4)n3)c(=O)oc12	hgDAF12 agonist 15.5, ssDAF12 agonist 1.6, DAX1 inh 4.5, hcDAF12 agonist 6.2 | DAX1 conf 16.4 | SF1 mutant ctr 3.8 | hgDAF12 conf 14.0 | LXRb DAF12 ctr inactive
Cc1ccc(NC2=CC(=O)C(=O)c3ccccc32)cc1	none
O=C(NNCc1ccccc1)c1ccccc1	hgDAF12 agonist 16.1, DAX1 inh 6.1 | DAX1 conf 12.6 | SF1 mutant ctr 5.8 | hgDAF12 conf 12.1 | LXRb DAF12 ctr inactive
COc1ccc(-c2nc3ccccc3s2)cc1NC(C)=O	hgDAF12 agonist 19.1, DAX1 inh 8.9, SMARCA2 activ 9.7, hcDAF12 agonist 9.6 | DAX1 conf 8.2 | SF1 mutant ctr 4.0 | SMARCA2 conf inactive | VP16 Luc act 13.5 | LXR ag inactive | hcDAF12 conf 7.8 | hgDAF12 conf 16.3 | LXRb DAF12 ctr inactive
O=C(/C=C/Nc1ccc(F)cc1F)c1ccco1	hgDAF12 agonist 24.9, ssDAF12 agonist 2.1, DAX1 inh 7.5, hcDAF12 agonist 15.1 | DAX1 conf 7.2 | SF1 mutant ctr inactive | LXR ag inactive | hcDAF12 conf 19.8 | hgDAF12 conf 13.7 | LXRb DAF12 ctr inactive
CC(COc1cc(F)cc(C#N)c1)CN1CCC(C(O)(c2ccccc2)c2ccccc2)CC1 (stereo not drawn)	none
O=C(Nc1ccc(F)cc1)/C(Cl)=C/c1ccccc1	hgDAF12 agonist 24.6, ssDAF12 agonist 2.2, DAX1 inh 4.6 | DAX1 conf 13.2 | SF1 mutant ctr 10.0 | hgDAF12 conf 20.0 | LXRb DAF12 ctr inactive
CN(C)c1ccc(N=Nc2nccs2)cc1	hgDAF12 agonist 18.3, ssDAF12 agonist 2.2, DAX1 inh 7.0, hcDAF12 agonist 9.7 | DAX1 conf 15.8 | SF1 mutant ctr 5.9 | LXR ag inactive | hcDAF12 conf 10.9 | hgDAF12 conf 19.8 | LXRb DAF12 ctr inactive
O=C(NN=C1CCCCCCC1)c1ccccn1	none

Screening results deposited in PubChem BioAssay by The Scripps Research Institute Molecular Screening Center.
